# Compounds without any hit were thinned out: in the full panel of roughly 83,000, 20% have a hit.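 Treatment: one concentration, 48 hours, 96-well format. Scoring: percent growth, with anything below 10 considered active.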 Values without a mark were called inactive. The source made the active and inactive calls.
# Experiments:
# Test in all cases: NCI-60 one-dose screen, 48 h (100 = growth as untreated, 0 = no growth, -100 = all killed)
# NCI-H23 lung = details: 10 µM unless noted
# NCI-H226 lung = details: 10 µM unless noted
# NCI-H322M lung = details: 10 µM unless noted
# HOP-62 NSCLC = details: 10 µM unless noted
# NCI-H460 lung = details: 10 µM unless noted
# HOP-92 NSCLC = details: 10 µM unless noted
# 786-0 renal = details: 10 µM unless noted
# COLO 205 colon = details: 10 µM unless noted
# A549/ATCC NSCLC = details: 10 µM unless noted
# NCI-H522 lung = details: 10 µM
SMILES,growth (NCI-H23 lung),growth (NCI-H226 lung),growth (NCI-H322M lung),growth (HOP-62 NSCLC),growth (NCI-H460 lung),growth (HOP-92 NSCLC),growth (786-0 renal),growth (COLO 205 colon),growth (A549/ATCC NSCLC),growth (NCI-H522 lung)
COc1ccccc1-n1c(-c2ccc(O)cc2C)cn2c3c(=O)[nH]c(=O)n(C)c3nc12,91.6%,92.4%,113%,79.3%,93.1%,49.4%,72.2%,102%,–,–
CC(NNC(=S)N1CCCCCC1)c1ccc2ccccc2n1 (centres undefined),60.9%,45.3%,27.2%,42.7%,12.5%,65.7%,40%,20.1%,–,–
CC(NC(N)=S)c1ccccc1 (centres undefined),110%,101%,97.8%,85.6%,101%,106%,98%,107%,–,–
NS(=O)(=O)c1cc(C2(O)NC(=O)c3ccccc32)ccc1Cl (centres undefined),106%,97.9%,89.6%,109%,111%,104%,102%,103%,–,–
COC(=O)CC1=C(c2ccc([N+](=O)[O-])cc2)CCC1=O,100%,94%,115%,102%,103%,89.5%,104%,98.2%,–,–
CC1=C([Se]CC(OC(=O)[C@@H](CSSC(C)(C)C)NC(=O)C(C)(C)C)C(=O)NCCCCCC(=O)OCc2ccccc2)C(=O)c2ccccc2C1=O (some centres undefined),-30.2% (active),3.19% (active),-22.6% (active),-95% (active),1.81% (active),-35.9% (active),-55.6% (active),40.4%,–,–
CCN(CC)c1ccc(C(=C2C=CC(=[N+](CC)Cc3cccc(S(=O)(=O)O)c3)C=C2)c2ccc(N(CC)Cc3cccc(S(=O)(=O)O)c3)cc2)cc1,45.2%,71.3%,58.3%,1.01% (active),49.1%,66.3%,55.9%,14%,–,–
COc1cc(C2CC(C3C(=O)N(C)C(=O)N(C)C3=O)=NN2C=O)cc(OC)c1OC (centres undefined),97.3%,95.8%,91.2%,73.5%,99.9%,105%,108%,98.7%,–,–
CC[C@H]1CN2CCc3cc(OC)c(OC)cc3C2C[C@@H]1CC1NCCc2cc(OC)c(OC)cc21 (some centres undefined),-34.3% (active),-25.4% (active),-23.2% (active),-29.4% (active),-25.6% (active),-17.8% (active),-19.6% (active),-66.1% (active),–,–
Cc1ccccc1NC(=O)NC(CC(N)=O)c1ccc2c(c1)nc(-c1cccc(Oc3ccc(C(C)(C)C)cc3)c1)n2CCCN1CCCCC1C (centres undefined),64.7%,109%,65%,25.8%,-30.7% (active),13.5%,26.7%,-65.6% (active),–,–
COc1ccc(NC(=O)c2ccccc2-c2ccccc2)c(C(N)=O)c1,53.7%,70.2%,58.7%,45.3%,17%,57.3%,28.5%,9.95% (active),–,–
CC(=O)OC1Oc2cc(C)c(C)cc2-c2oc(=O)c(-c3ccccc3)cc21 (centres undefined),46.3%,-6.38% (active),33.5%,48%,4.89% (active),-41.5% (active),33.5%,0.826% (active),–,–
O=CNc1ccc2c(c1)Cc1cc([N+](=O)[O-])ccc1-2,37.9%,66.5%,9.9% (active),26.5%,15.8%,42.4%,38.1%,1.14% (active),–,–
O=C(O)C1CCN(S(=O)(=O)c2ccc(-c3ccccc3)cc2)CC1,98.3%,90.6%,124%,112%,112%,90.8%,103%,111%,–,–
C#C[C@]1(O)CCC2C3CCc4cc(O)ccc4C3CC[C@@]21C (some centres undefined),62.4%,81.3%,81.4%,35.4%,17.5%,75.3%,44.3%,41.1%,–,–
CO[C@H]1/C=C/O[C@@]2(C)Oc3c(C)c(O)c4c(O)c(c(/C=N/N5C(C)CN(Cc6ccc(C#N)cc6)CC5C)c(O)c4c3C2=O)NC(=O)/C(C)=C\C=C\[C@H](C)[C@H](O)[C@@H](C)[C@@H](O)[C@@H](C)[C@H](OC(C)=O)[C@@H]1C (some centres undefined),11.5%,49.5%,28.7%,43.8%,3.3% (active),27.1%,14.1%,1.58% (active),–,–

SMILES,growth (NCI-H23 lung),growth (NCI-H226 lung),growth (NCI-H322M lung),growth (HOP-62 NSCLC),growth (NCI-H460 lung),growth (HOP-92 NSCLC),growth (786-0 renal),growth (COLO 205 colon),growth (A549/ATCC NSCLC),growth (NCI-H522 lung)
O=C(Nc1ccccc1S)c1ccccc1,93.3%,103%,103%,120%,98.7%,109%,109%,119%,–,–
C/C(=C\CCc1ccoc1)CC/C=C(\C)CCCN1CCSCC1,64.6%,80%,7.95% (active),97.5%,10.1%,73.3%,91.6%,51.1%,–,–
COc1cccc(CCN2C(=O)CCC3=C2CCC3=O)c1,96.9%,97.4%,101%,102%,115%,86%,97.6%,108%,–,–
CC(=O)N1N=C(c2ccc(Nc3ccnc4cc(Cl)ccc34)cc2)CC1c1ccc(Cl)cc1 (centres undefined),67.8%,75.2%,96.3%,73.1%,62.9%,35.4%,62.5%,85.5%,–,–
O=C(COc1ccc(/C=C2\Oc3ccc4ccccc4c3C2=O)cc1)c1ccc(Cl)cc1,98.2%,106%,102%,105%,110%,97.7%,106%,124%,–,–
C/C(=C\CCc1ccoc1)CC/C=C(\C)CCCN1CCOCC1,46.2%,70.6%,84.5%,69.1%,54.3%,57.4%,69.4%,40.9%,–,–
CC(=O)c1ccccc1NC(=O)C(C)(c1ccccc1)c1ccccc1,82.7%,91%,89.3%,40.4%,106%,86.4%,92.5%,114%,–,–
Cc1cc2ccccn2c1C(=O)c1ccc(C(=O)c2ccccc2)cc1,84%,86.9%,90.1%,98.4%,97.3%,82.3%,84.9%,102%,–,–
COc1cc(C2CC(c3ccc(C)cc3)=NN2C=O)ccc1OCCN(C)C (centres undefined),106%,86.4%,94.3%,87.9%,99%,77.7%,101%,95.8%,–,–
Cc1ccc(C(NC(=O)c2ccccc2)c2ccc3cccnc3c2O)cc1 (centres undefined),23.5%,-6.24% (active),25.3%,17.3%,4.02% (active),24.8%,-14.5% (active),29.3%,–,–
O=C(O)c1ccc(CNS(=O)(=O)c2ccc3ccccc3c2)cc1,119%,100%,114%,112%,120%,132%,106%,105%,–,–
CC(NC(=O)Oc1cccc2ccccc12)c1ccccc1 (centres undefined),92.8%,99.7%,107%,–,105%,103%,103%,110%,73.1%,–
CC(=O)Nc1ccc(C(=O)COc2cccc(/C=C3\CCc4ccccc4C3=O)c2)cc1,84.4%,70.7%,105%,104%,97.1%,–,92.9%,130%,–,–
CN(C)CCC(=O)Nc1ccc(-n2cc(-c3cccc(NC(=S)Nc4cccc(-c5cn(-c6ccc(NC(=O)CCN(C)C)cc6)nn5)c4)c3)nn2)cc1,89.1%,135%,92.4%,–,95.6%,101%,101%,–,88.6%,–
CC(C)Sc1nc(Cl)c(C#N)c(-c2ccc(F)cc2)n1,100%,103%,102%,–,113%,92.2%,96.4%,115%,–,86.8%
O=C(CNC(=O)c1cccc2ccccc12)Nc1ccccc1Oc1ccc(O)cc1,37.2% [5 µM],62.7% [5 µM],41.3% [5 µM],–,14.5% [5 µM],77.5% [5 µM],29.3% [5 µM],5.7% [5 µM] (active),27.4% [5 µM],–

# From PubChem BioAssay (NCI)
